Assay results from the supplement of paper PMC6555819.

system: PPARg:RXRa 90nM:30nM, anti-RXR (NR concentration 90 nM, RXRa partner concentration 30 nM); experiment: PBM binding z-score (relative to random genomic background probes); higher = stronger binding; sequences stand for … in GC…GCGATTGACAGCGTAGAATGAAGG
Outline: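 Each nuclear receptor dimer, without ligand, was incubated for 1 h on custom Agilent 4×180K protein-binding microarrays. Binding was detected with antibodies against each partner (one per run), and scanned fluorescence was regression-normalized. The binding z-scores are referenced to random human genomic background probes.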

Sequence | PBM binding z-score
CCGACTGGGGCAAGGTTACCTTAACGCACAGCCA | 3.07
CATACAGGGTCAGATAGGCCAGAGTAGGGACGGC | 1.71
CCAGACAGGTGAGAAGGGAACTCAGCCTCGATTA | -0.306
CTCGAAAGGTCGTGCTCAGTTGAGTATACCAAAC | 2.53
GGAACGAGGGCATTCGAGTTGATAGAATGGCGAT | 0.303
ATCGAAAGGTCGACGAGGTGTGTATACACCGTTT | 2.17
TCTAGTAGGTTACCAATGGGGCATTCAGCTTTCT | 2.81
GCTAGCAGGGCATTTGGGTCACTCAATGACGGGC | 0.478
ACAGACAAGTGAGTGAAGGTAACTCAGCTGGACG | -0.0069
TCGTATAGGTAAAAGGTGAAAGTCGGTGTGGTAA | 7.11
GCTCGGAGGACAAGGTCAGAGCTTTGTCCGTAGA | 0.794
CCGAGTAGGTTATGGCGCATTCAGGCAACGGTGA | 0.107
CCTACTGGGCCATTCAGACGTCATTGATCATATG | 0.147
AGAATGAGGTTACCAAAAATCAGGGAAACGCTTG | 2.25
CCTCGGAGGACAGAAGTTCAGAGCTGTCCGCTTT | -0.788
GCTTGTAGATCAAGGTTAAGATAGACTAAGCTAA | 1.81
CAAACTAGGTCAAGAGGTCAAAGTACGCTTCCCG | 8.63
ATCGAAATGTCGACGAGGTGAGTATACACCGTTT | -0.0963
